Measurements taken from the supplement of paper PMC6555819.

Legend:
Experiment in all cases: PBM binding z-score (relative to random genomic background probes); higher = stronger binding; sequences stand for … in GC…GCGATTGACAGCGTAGAATGAAGG
[1] = system: PPARg:RXRa DBDmut IVT, anti-RXR (DBD mutation: RXRa K156A/R161A, NR concentration 270 nM, RXRa partner concentration 90 nM)
In short: (§1)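 For binding z-scores, the reference was random background probes on custom Agilent 4×180K protein-binding microarrays. These arrays were incubated 1 h with ligand-free nuclear receptor dimers in PBS pH 7.4, 2% milk, 0.02% Triton X-100, 1 mM DTT, 0.2 mg/mL BSA and 0.4 mg/ml salmon testes DNA. Fluorescence was scanned after antibody detection of each partner (one per run) and regression-normalized.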

[2] = system: PPARg:RXRa IVT, anti-PPARg (NR concentration 270 nM, RXRa partner concentration 90 nM)
In short: as §1

[3] = system: PPARg DBDmut:RXRa IVT, anti-PPARg (DBD mutation: PPARg1 K132A/R137A, NR concentration 270 nM, RXRa partner concentration 90 nM)
In short: as §1

[4] = system: PPARg DBDmut IVT, anti-PPARg (DBD mutation: PPARg1 K132A/R137A, NR concentration 270 nM)
In short: as §1

[5] = system: PPARg homodimer (NR concentration 180 nM)
In short: as §1

[6] = system: PXR:RXRa (NR concentration 270 nM, RXRa partner concentration 90 nM)
In short: as §1

[7] = system: PXR homodimer (NR concentration 270 nM)
In short: as §1

[8] = system: RARa:RXR (NR concentration 270 nM, RXRa partner concentration 90 nM)
In short: as §1

[9] = system: RARa homodimer (NR concentration 270 nM)
In short: as §1

[10] = system: RARb:RXRa (NR concentration 270 nM, RXRa partner concentration 90 nM)
In short: as §1

[11] = system: RARb homodimer (NR concentration 270 nM)
In short: as §1

[12] = system: RARg:RXRa (NR concentration 270 nM, RXRa partner concentration 90 nM)
In short: as §1

[13] = system: RARg homodimer (NR concentration 270 nM)
In short: as §1

[14] = system: RXRa DBDmut IVT, anti-RXR (DBD mutation: RXRa K156A/R161A, NR concentration 90 nM)
In short: as §1

[15] = system: RXRa homodimer (NR concentration 180 nM)
In short: as §1

[16] = system: THRa:RXRa (NR concentration 90 nM, RXRa partner concentration 90 nM)
In short: as §1

[17] = system: THRa homodimer (NR concentration 90 nM)
In short: as §1

[18] = system: VDR homodimer (NR concentration 270 nM)
In short: as §1

**Q.** TCTGCTACGTCAACGATGGTCAGCTAATCTGCTA was tested. Which PBM binding z-score [1] did it give?
**A.** 0.824

**Q.** And the PBM binding z-score [2]?
**A.** -0.0517

**Q.** What about the PBM binding z-score [3] of the same sequence?
**A.** -0.273

**Q.** What about the PBM binding z-score [4] of the same sequence?
**A.** 0.303

**Q.** And the PBM binding z-score [5]?
**A.** -1.54

**Q.** What about the PBM binding z-score [6] of the same sequence?
**A.** -0.555

**Q.** And the PBM binding z-score [7]?
**A.** -0.856

**Q.** And the PBM binding z-score [8]?
**A.** -0.492

**Q.** What about the PBM binding z-score [9] of the same sequence?
**A.** -1.62

**Q.** And the PBM binding z-score [10]?
**A.** -0.0266

**Q.** And the PBM binding z-score [11]?
**A.** -0.67

**Q.** What about the PBM binding z-score [12] of the same sequence?
**A.** -0.316

**Q.** And the PBM binding z-score [13]?
**A.** -0.0659

**Q.** What about the PBM binding z-score [14] of the same sequence?
**A.** 0.0473

**Q.** What about the PBM binding z-score [15] of the same sequence?
**A.** -0.261

**Q.** What about the PBM binding z-score [16] of the same sequence?
**A.** -0.616

**Q.** What about the PBM binding z-score [17] of the same sequence?
**A.** -0.92

**Q.** What about the PBM binding z-score [18] of the same sequence?
**A.** -1.61

**Q.** For CGTCCAAGGTCAAAGCTAGGTCAGTGAAAGCATT, which PBM binding z-score [1] is on record?
**A.** 3.82

**Q.** What about the PBM binding z-score [2] of the same sequence?
**A.** 4.33

**Q.** What about the PBM binding z-score [3] of the same sequence?
**A.** 0.45

**Q.** What about the PBM binding z-score [4] of the same sequence?
**A.** -0.526

**Q.** And the PBM binding z-score [5]?
**A.** 5.95

**Q.** And the PBM binding z-score [6]?
**A.** 5.09

**Q.** And the PBM binding z-score [7]?
**A.** 1.62

**Q.** What about the PBM binding z-score [8] of the same sequence?
**A.** 6.21

**Q.** What about the PBM binding z-score [9] of the same sequence?
**A.** 1.19

**Q.** And the PBM binding z-score [10]?
**A.** 5.31

**Q.** What about the PBM binding z-score [11] of the same sequence?
**A.** 5.03

**Q.** What about the PBM binding z-score [12] of the same sequence?
**A.** 7.9

**Q.** What about the PBM binding z-score [13] of the same sequence?
**A.** 7.36

**Q.** What about the PBM binding z-score [14] of the same sequence?
**A.** 4.1

**Q.** What about the PBM binding z-score [15] of the same sequence?
**A.** 6.47

**Q.** What about the PBM binding z-score [16] of the same sequence?
**A.** 4.57

**Q.** And the PBM binding z-score [17]?
**A.** 2.86

**Q.** And the PBM binding z-score [18]?
**A.** 3.7

**Q.** What does the source list for TCTTGTAGATCAGCAGTTTAAGAAAGCTGGCCAA?
**A.** PBM binding z-score [1]: 1.44; PBM binding z-score [2]: 0.0506; PBM binding z-score [3]: 0.167; PBM binding z-score [4]: 0.0418; PBM binding z-score [5]: -0.0273; PBM binding z-score [6]: 0.249; PBM binding z-score [7]: -0.18; PBM binding z-score [8]: 0.328; PBM binding z-score [9]: 0.193; PBM binding z-score [10]: -0.0976; PBM binding z-score [11]: -0.447; PBM binding z-score [12]: -0.29; PBM binding z-score [13]: -0.416; PBM binding z-score [14]: 0.659; PBM binding z-score [15]: -0.0867; PBM binding z-score [16]: -0.138; PBM binding z-score [17]: -0.319; PBM binding z-score [18]: 0.0603

**Q.** What does the source list for CCTTACGGGTCACTGAGAGGTTATAGCATTTGGA?
**A.** PBM binding z-score [1]: 3.25; PBM binding z-score [2]: 3.46; PBM binding z-score [3]: 0.696; PBM binding z-score [4]: -0.194; PBM binding z-score [5]: 3.62; PBM binding z-score [6]: 5.18; PBM binding z-score [7]: 0.124; PBM binding z-score [8]: 5.88; PBM binding z-score [9]: 1.03; PBM binding z-score [10]: 4.1; PBM binding z-score [11]: 3.75; PBM binding z-score [12]: 6.72; PBM binding z-score [13]: 4.64; PBM binding z-score [14]: 1.75; PBM binding z-score [15]: 5.62; PBM binding z-score [16]: 3.46; PBM binding z-score [17]: 0.613; PBM binding z-score [18]: 1.78

**Q.** What does the source list for CAGCTTAGGTCAGGGCCAGTATAGGAGGAACGTT?
**A.** PBM binding z-score [1]: 1.28; PBM binding z-score [2]: 0.782; PBM binding z-score [3]: -0.279; PBM binding z-score [4]: -1.2; PBM binding z-score [5]: 1.34; PBM binding z-score [6]: 0.726; PBM binding z-score [7]: 0.0136; PBM binding z-score [8]: 1.68; PBM binding z-score [9]: 0.556; PBM binding z-score [10]: 3.79; PBM binding z-score [11]: 2.93; PBM binding z-score [12]: 3.26; PBM binding z-score [13]: 4.25; PBM binding z-score [14]: 0.68; PBM binding z-score [15]: 1.75; PBM binding z-score [16]: 3; PBM binding z-score [17]: 1.78; PBM binding z-score [18]: 0.105

**Q.** For GCAGCTAGGTCAGGTTGGTCAGCTAACGGGTACG, which PBM binding z-score [1] is on record?
**A.** 2.64

**Q.** And the PBM binding z-score [2]?
**A.** 2.05

**Q.** And the PBM binding z-score [3]?
**A.** -0.736

**Q.** What about the PBM binding z-score [4] of the same sequence?
**A.** -1.04

**Q.** And the PBM binding z-score [5]?
**A.** 0.817

**Q.** And the PBM binding z-score [6]?
**A.** -0.0764

**Q.** And the PBM binding z-score [7]?
**A.** -0.615

**Q.** What about the PBM binding z-score [8] of the same sequence?
**A.** 0.573

**Q.** And the PBM binding z-score [9]?
**A.** 0.479

**Q.** What about the PBM binding z-score [10] of the same sequence?
**A.** 3.28

**Q.** What about the PBM binding z-score [11] of the same sequence?
**A.** 2.83

**Q.** What about the PBM binding z-score [12] of the same sequence?
**A.** 2.31

**Q.** And the PBM binding z-score [13]?
**A.** 3.77

**Q.** What about the PBM binding z-score [14] of the same sequence?
**A.** 0.319

**Q.** And the PBM binding z-score [15]?
**A.** 1.04

**Q.** What about the PBM binding z-score [16] of the same sequence?
**A.** 1.57

**Q.** And the PBM binding z-score [17]?
**A.** 0.4

**Q.** And the PBM binding z-score [18]?
**A.** 0.351

**Q.** How did the PBM binding z-score [1] turn out when GCTAGTTGGTCATTAAAAGGTCACACACCGGTCG was run?
**A.** 1.97

**Q.** What about the PBM binding z-score [2] of the same sequence?
**A.** 2.97

**Q.** And the PBM binding z-score [3]?
**A.** -0.134

**Q.** What about the PBM binding z-score [4] of the same sequence?
**A.** 0.443

**Q.** What about the PBM binding z-score [5] of the same sequence?
**A.** 4.31

**Q.** What about the PBM binding z-score [6] of the same sequence?
**A.** 5.25

**Q.** What about the PBM binding z-score [7] of the same sequence?
**A.** 1.39

**Q.** And the PBM binding z-score [8]?
**A.** 6.14

**Q.** What about the PBM binding z-score [9] of the same sequence?
**A.** 1.98

**Q.** And the PBM binding z-score [10]?
**A.** 4.4

**Q.** And the PBM binding z-score [11]?
**A.** 5.47

**Q.** And the PBM binding z-score [12]?
**A.** 6.05

**Q.** And the PBM binding z-score [13]?
**A.** 4.99

**Q.** And the PBM binding z-score [14]?
**A.** 0.694

**Q.** What about the PBM binding z-score [15] of the same sequence?
**A.** 5.65

**Q.** And the PBM binding z-score [16]?
**A.** 3.8

**Q.** What about the PBM binding z-score [17] of the same sequence?
**A.** 2.01

**Q.** What about the PBM binding z-score [18] of the same sequence?
**A.** 1.75

**Q.** Which results are given for CAAACTAGGTCACCGGAAGGTCAAAGCCCGCATG?
**A.** PBM binding z-score [1]: 8.25; PBM binding z-score [2]: 8.78; PBM binding z-score [3]: 2.12; PBM binding z-score [4]: 2.03; PBM binding z-score [5]: 5.32; PBM binding z-score [6]: 5.67; PBM binding z-score [7]: 1.53; PBM binding z-score [8]: 7.16; PBM binding z-score [9]: 2.71; PBM binding z-score [10]: 5.32; PBM binding z-score [11]: 5.35; PBM binding z-score [12]: 8.33; PBM binding z-score [13]: 7.37; PBM binding z-score [14]: 1.48; PBM binding z-score [15]: 6.03; PBM binding z-score [16]: 4.42; PBM binding z-score [17]: 2.96; PBM binding z-score [18]: 3.25
